# PubChem BioAssay (NCATS)
# Where “and” joins values, the source holds several entries; their conditions need not be identical. Identical values can stand only once. Inconclusive results are not listed. Some structures have more than one record in an assay (separate samples or runs), and their calls can disagree. Calls of active or inactive are those of the source. Unless noted, the call rests on the fitted dose curve; in most records, active means well fitted curve in the direction sought with a large enough effect; inconclusive means small, poorly fitted or top-dose-only effect, or another doubt; inactive means no such curve, though single readings can be large; an effect the other way counts as inactive or inconclusive.
# Assays:
# [1] = qHTS assay for small molecule agonists of the antioxidant response element (ARE) signaling pathway measured by Nrf2-dependant transcriptional activity (AID 720636; active means well fitted curve in the direction sought with a large enough effect in the repeat runs; an effect the other way counts as inactive or inconclusive;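 further: HepG2 cells with an ARE-driven luciferase reporter; % of control where 0% means no effect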)
# Procedure, shortened: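 Attachment 6 hr at 37 C, then compound versus DMSO vehicle for 16 hr in ARE-luc HepG2 cells (1% dialyzed FBS); luminescence recorded 30 min after ONE-Glo addition at room temperature.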
# [2] = qHTS assay for small molecule antagonists of the retinoid-related orphan receptor gamma (ROR-gamma) signaling pathway - cell viability counter screen (AID 720652; active means well fitted curve in the direction sought with a large enough effect in the repeat runs; an effect the other way counts as inactive or inconclusive;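 further: CHO reporter cells with doxycycline-induced ROR-gamma expression; compound exposure lasted 16 hr before ATP read; on the % scale 0 is the no-effect control and ±100 the full control effect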)
# Procedure, shortened: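 Cytotoxicity counter screen: intracellular ATP (CellTiter-Glo luminescence) measured in the doxycycline-induced CHO RORE-luciferase reporter line after 16 hr compound exposure at 37 C, 5% CO2.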
# [3] = qHTS assay for small molecule agonists of the antioxidant response element (ARE) signaling pathway measured by Nrf2-dependant transcriptional activity - cell viability counter screen (AID 720653; active means well fitted curve in the direction sought with a large enough effect in the repeat runs; an effect the other way counts as inactive or inconclusive; further: on the % scale 0 is the no-effect control and ±100 the full control effect); conditions: ARE-bla HepG2 viability, CellTiter-Glo ATP luminescence, 16 h; max response: stronger effect = lower value
# Procedure, shortened: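 ARE-bla HepG2 cells treated with compounds for 16 h at 37C; this counter screen measures viability as intracellular ATP by CellTiter-Glo luminescence after 30 min at room temperature.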
# [4] = qHTS Assay for Identifying Gametocytocidal Compounds (AID 743244);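 further: on the % scale 0 is the no-effect control and ±100 the full control effect; actives lower the fluorescent signal which means gametocytes are killed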; conditions: P. falciparum 3D7 stage III-V gametocytes, alamarBlue, 72 h; max response: stronger effect = lower value
# Procedure, shortened: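 Fluorescence at Ex 525/Em 598 nm, recorded 24 h after alamarBlue addition, reports residual metabolic activity of 3D7 gametocytes (stages III–V) following 72 h compound exposure at 37 °C, 5% CO2.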
# [5] = qHTS assay for cell viability of HEK293 cells (AID 743288); conditions: ATP luminescence (CellTiter-Glo), 18 h; max response: stronger effect = lower value; further: nearly all actives have a fitted effect of over 50% in size; further: potency means the concentration at half of the fitted maximal effect; on max response: on the % scale 0 is the no-effect control and ±100 the full control effect
# Procedure, shortened: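 ATP luminescence (CellTiter-Glo) reports metabolically competent cell number after parental HEK293 cells, 2,000/well, were treated with DMSO-dissolved compounds for 18 h at 37 C; reagent incubation 30 min, room temperature.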
# [6] = qHTS assay for cell viability of the p53RE-bla HCT-116 cell line (AID 743292); further: nearly all actives have a fitted effect of over 55% in size; further: potency means the concentration at half of the fitted maximal effect
# Procedure, shortened: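 Compound-exposed HCT-116 (p53RE-bla) cells, 4,000 per well, were kept 16 h at 37 C following a 5 h preincubation. Cell number was estimated from total ATP by CellTiter-Glo luminescence read after 30 min at room temperature.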
# [7] = qHTS profiling of the MIPE4 collection as inhibitors of Plasmodium falciparum (3D7) proliferation (AID 743344; call rule not given here;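 further: scaled between DMSO vehicle wells and 0.29 µM artemisinin as full inhibition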); conditions: P. falciparum 3D7 in erythrocytes, SYBR Green DNA fluorescence, 72 h; at 28.5 µM (top of the series) unless noted
# Procedure, shortened: (§1)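 Parasite DNA was quantified by SYBR Green I fluorescence (ex 485, em 535 nm) after overnight lysis in saponin/Triton buffer at room temperature. Cultures at 0.3% parasitemia and 2.5% hematocrit were first exposed to compound for 72 h at 37 C; signals were normalised to artemisinin (0.29 uM) and vehicle wells.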
# [8] = qHTS profiling of the MIPE4 collection as inhibitors of Plasmodium falciparum (DD2) proliferation (AID 743345; call rule not given here); conditions: P. falciparum Dd2 in erythrocytes, SYBR Green DNA, 72 h; at 28.5 µM (top of the series) unless noted
# Procedure, shortened: as §1
# [9] = qHTS profiling of the MIPE4 collection as inhibitors of Plasmodium falciparum (DD2) proliferation (Rep 2) (AID 743346; call rule not given here); conditions: P. falciparum Dd2 in erythrocytes, SYBR Green DNA, 72 h; at 28.5 µM (top of the series) unless noted
# Procedure, shortened: as §1
# [10] = qHTS profiling of the MIPE4 collection as inhibitors of Plasmodium falciparum (HB3) proliferation (AID 743347; call rule not given here;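 further: plate controls were DMSO vehicle wells for no effect and artemisinin wells for full effect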); conditions: P. falciparum HB3 in erythrocytes, SYBR Green DNA, 72 h; at 28.5 µM (top of the series) unless noted
# Procedure, shortened: as §1
# [11] = High-throughput drug toxicity screening in the BPDCN cell line Gen2.2 (AID 1224824; call rule not given here;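 further: cells exposed to compounds for 48 h before reading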); conditions: Gen2.2 BPDCN cells; at 45.8 µM (top of the series) unless noted
# Procedure, shortened: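 CellTiter-Glo luminescence after 48 h compound exposure of Gen2.2 cells; percent activity set with DMSO as 100% and bortezomib (9.2 uM final) as 0%. Cells seeded at 500 per well, RPMI + 10% FBS, 37 °C.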
# [12] = High-throughput drug toxicity screening in the BPDCN cell line Cal-1 (AID 1224825; call rule not given here); conditions: Cal-1 BPDCN cell viability, qHTS; at 45.8 µM (top of the series) unless noted
# Procedure, shortened: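 CellTiter-Glo luminescence after 48 h compound exposure; percent activity scaled with DMSO as 100% and bortezomib (9.2 uM final) as 0%. Cal-1 cells seeded at 500/well in RPMI, 10% FBS, no phenol red.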
# [13] = qHTS assay for measurement of the activity of small molecule inhibitors on Zika virus induced Caspase-3 activity in human iPSC derived neural progenitor cells (hNPCs) (AID 1224857); further: nearly all actives have a fitted effect of over 65% in size; further: potency means the concentration at half of the fitted maximal effect
# Procedure, shortened: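 Zika virus (2 FFU/cell) infection of human iPSC-derived NPCs, 6 h, following 1 h compound preincubation. Read-out: Caspase-Glo 3/7 luminescence.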
# [14] = qHTS assay for measurement of the activity of small molecule inhibitors on Zika virus induced Caspase-3 activity in human astrocytoma cells (AID 1224859); further: potency means the concentration at half of the fitted maximal effect
# Procedure, shortened: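 Caspase activation in ZIKV-infected SNB-19 cells (2 FFU/cell, 6 h) measured by Caspase-Glo 3/7 luminescence after 30 min RT; compound pre-incubated 1 h; normalised to uninfected and infected controls.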
# [15] = molecular target: T1, Hexokinase-4 (Homo sapiens) + Glucokinase regulatory protein (Homo sapiens) (UniProt P35557+Q14397); test: qHTS assay for inhibitors of recombinant human GCK-GKRP interaction: Diaphorase-coupled assay (AID 743205)
# T1 sequence (P35557 whole entry, looked up): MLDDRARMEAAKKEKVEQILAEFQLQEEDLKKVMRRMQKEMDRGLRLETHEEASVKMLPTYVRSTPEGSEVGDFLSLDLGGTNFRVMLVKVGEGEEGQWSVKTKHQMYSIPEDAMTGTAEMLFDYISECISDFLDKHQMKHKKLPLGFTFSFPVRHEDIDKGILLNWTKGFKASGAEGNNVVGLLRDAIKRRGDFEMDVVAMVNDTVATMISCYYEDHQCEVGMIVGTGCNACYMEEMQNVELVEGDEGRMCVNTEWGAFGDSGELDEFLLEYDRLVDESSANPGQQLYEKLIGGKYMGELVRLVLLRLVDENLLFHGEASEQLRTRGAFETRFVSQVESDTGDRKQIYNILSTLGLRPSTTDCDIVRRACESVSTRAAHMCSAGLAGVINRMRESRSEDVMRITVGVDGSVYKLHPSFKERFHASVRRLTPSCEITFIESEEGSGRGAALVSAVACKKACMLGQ
# T1 sequence (Q14397 whole entry, looked up): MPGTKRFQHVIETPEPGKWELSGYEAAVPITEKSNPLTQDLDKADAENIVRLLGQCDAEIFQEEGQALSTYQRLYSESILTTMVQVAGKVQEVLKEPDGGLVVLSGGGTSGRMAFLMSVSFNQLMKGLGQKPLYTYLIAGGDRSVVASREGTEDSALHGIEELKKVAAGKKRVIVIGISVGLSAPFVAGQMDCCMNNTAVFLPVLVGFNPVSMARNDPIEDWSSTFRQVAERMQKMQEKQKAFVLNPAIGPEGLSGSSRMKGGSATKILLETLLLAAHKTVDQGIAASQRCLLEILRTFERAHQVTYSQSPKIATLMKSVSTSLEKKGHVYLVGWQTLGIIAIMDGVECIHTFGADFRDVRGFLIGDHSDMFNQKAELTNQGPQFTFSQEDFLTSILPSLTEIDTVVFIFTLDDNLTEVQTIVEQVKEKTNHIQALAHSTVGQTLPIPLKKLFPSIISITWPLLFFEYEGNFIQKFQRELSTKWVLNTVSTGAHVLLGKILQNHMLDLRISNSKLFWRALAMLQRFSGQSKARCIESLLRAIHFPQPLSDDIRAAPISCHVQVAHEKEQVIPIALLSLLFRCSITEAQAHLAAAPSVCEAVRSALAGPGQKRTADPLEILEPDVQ
# Procedure, shortened: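 Resorufin fluorescence (525/590 nm), read each minute over 30 min, reports GCK activity coupled via G6PDH and diaphorase. Reaction: 10 nM GST-GCK, 10 nM FLAG-GKRP, 5 mM glucose, 0.4 mM ATP, 0.15 mM NADP+, 0.1 mM resazurin.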
# [16] = molecular target: T1, Hexokinase-4 (Homo sapiens) + Glucokinase regulatory protein (Homo sapiens); test: qHTS assay for inhibitors of recombinant human GCK-GKRP interaction: ADP-Glo assay (AID 743206);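 further: plate controls were DMSO plus enzyme for no effect and no enzyme for full effect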
# Procedure, shortened: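 Pin-transferred compounds meet a 15 nM GST-GCK/15 nM FLAG-GKRP/2 uM S6P mix (dispense concentrations). ATP is then added to 0.4 mM final with 5 mM glucose, and the reaction runs 60 min at room temperature. ADP is quantified luminescently.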
# [17] = molecular target: T1, Hexokinase-4 (Homo sapiens) + Glucokinase regulatory protein (Homo sapiens); test: qHTS assay for inhibitors of recombinant human GCK-GKRP interaction: HTRF assay (AID 743207);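 further: 0% = DMSO with GCK present and -100% = DMSO wells lacking GCK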
# Procedure, shortened: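 HTRF read-out (ex 320 nm; 615/665 nm emission) after 60 min RT equilibration of 5 nM GST-GCK, 5 nM FLAG-GKRP, 2 uM S6P, compound and anti-FLAG/anti-GST detection antibodies; signal normalized between DMSO wells with and without GCK.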
# [18] = qHTS profiling for inhibitors of Plasmodium falciparum (3D7) proliferation (AID 743322);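 further: infected erythrocytes exposed to compound for 72 h before lysis; 100% = DMSO vehicle wells and 0% = 0.29 µM artemisinin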; conditions: P. falciparum 3D7 proliferation; at 28.7 µM (top of the series)
# Procedure, shortened: as §1
# [19] = qHTS profiling for inhibitors of Plasmodium falciparum (DD2) proliferation (AID 743323; call rule not given here); conditions: lower = more inhibition; at 28.7 µM (top of the series)
# Procedure, shortened: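 1536-well qHTS; infected RBCs 0.3% parasitemia/2.5% Hct final; cpd 72 h 37 C 5% CO2; lysis buffer + SYBR Green I, o/n RT dark; FI 485/535; norm. to 0.29 uM artemisinin and DMSO, plate-stack corrected.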
SMILES,outcome [1],Potency [2],max response [3],max response [4],max response [5],Potency [6],"parasite growth, % of DMSO control [7]","parasite growth remaining, % of DMSO control (lower = more inhibition) [8]","parasite growth, % of control (lower = inhibition) [9]","growth, % of control [10]","cell viability, % of control (lower = more cytotoxic) [11]",viability (% of control) [12],Potency [13],Potency [14],outcome [15],outcome [16],outcome [17],Potency [5],remaining parasite growth % (stronger effect = lower value) [18],"activity, percent of control [19]"
Cc1noc(NS(=O)(=O)c2ccc(N)cc2)c1C,inactive,inactive,-4.33% (inactive) and -0.699% (inactive),-10.4% (inactive) and -5.26% (inactive),-2.22% (inactive) and 5.06% (inactive),inactive,96.2%,98.9%,103%,98.2%,138%,96.8%,inactive,inactive,,,,,,
Cc1ccnc2c1NC(=O)c1cccnc1N2C1CC1,inactive,inactive,-0.463% (inactive),21.9% (inactive),-6.97% (inactive),inactive,,,,,1.63%,7.09%,inactive,inactive,,,,,,
CCN(CC)CC#CCOC(=O)C(O)(c1ccccc1)C1CCCCC1 (centres undefined),,,,-0.0303% (inactive) and 25.9% (inactive),,,14.3%,58.4%,16.6%,11.2%,205%,104%,inactive,inactive,inactive,inactive,inactive,,,
NC(=O)c1ccc2[nH]ccc2c1,,,,,,,98%,90.8%,122%,57.5%,140%,90.6%,inactive,inactive,inactive,inactive,inactive,,,
CC(C)OC(=O)OCOP(=O)(CO[C@H](C)Cn1cnc2c(N)ncnc21)OCOC(=O)OC(C)C,,,,,,,,,,,162%,42.8%,inactive,inactive,,,,,,
O=C(O)c1cc(=O)[nH]c(=O)[nH]1,inactive,inactive,16.2% (inactive),-0.993% (inactive),-10.9% (inactive),inactive,101%,144%,89%,107%,184%,128%,inactive,inactive,,,,,,
CC(=O)Oc1ccccc1C(=O)Nc1ncc([N+](=O)[O-])s1,inactive,,,,,,4.65% [at 57.5 µM],8.2% [at 57.5 µM],7.18% [at 57.5 µM],4.58% [at 57.5 µM],73% [at 92.2 µM],38.5% [at 92.2 µM],1910 nM (active),1.71 µM (active) and inactive,,,,28200 nM (active),,
CC1=C(C(=O)O)N2C(=O)[C@@H](NC(=O)C(N)c3ccccc3)[C@H]2SC1 (some centres undefined),,,,7.37% (inactive),,,101%,95.4%,151%,108%,114%,12.1%,inactive,inactive,inactive,inactive,inactive,,,
Nc1nc(N)c2nc(CNc3ccc(C(=O)NC(CCC(=O)O)C(=O)O)cc3)cnc2n1 (centres undefined),inactive,,,,,89.1 nM (active),25%,7.65%,21%,23.4%,23.1%,9.27%,inactive,inactive,inactive,inactive,inactive,,,
O=S(=O)(c1cccc2cnccc12)N1CCCNCC1,,,,,,,,,,,21.4%,94.6%,inactive,inactive,,,,,,
O=C(O)c1ccc(-n2nc(-c3ccccc3O)nc2-c2ccccc2O)cc1,,,,-16.4% (inactive),,,50.5%,107%,34.2%,94.6%,142%,25.8%,inactive,inactive,,,,,,
CCn1cc(C(=O)O)c(=O)c2cc(F)c(N3CCN(C)CC3)cc21,,,,4.94% (inactive),,,206%,70.5%,52.8%,370%,85.7%,97.9%,inactive,inactive,,,,,,
C[C@]12C=CC(=O)C=C1CC[C@@H]1[C@@H]2C(=O)C[C@@]2(C)[C@H]1CC[C@]2(O)C(=O)CO,inactive,inactive,1.48% (inactive),18% (inactive),0.765% (inactive),inactive,93.3% [at 9.64 µM],95.7% [at 9.64 µM],82.6% [at 9.64 µM],104% [at 9.64 µM],158% [at 23.2 µM],86.4% [at 23.2 µM],inactive,inactive,,,,,,
CNS(=O)(=O)Cc1ccc2[nH]cc(CCN(C)C)c2c1,,,,0.507% (inactive),,,64.4%,70.9%,75.7%,17.2%,219%,117%,inactive,inactive,,,,,,
CCOC(=O)c1ccc(C#Cc2ccc3c(c2)C(C)(C)CCS3)nc1,,,,32% (inactive),,,36.2%,83.8%,29.1%,50.6%,379%,47%,inactive,inactive,,,,,,
CCN(CC)CCn1c(=O)c(Cc2ccc(OC)cc2)nc2ccccc21,,,,-7.99% (inactive),,,206%,46.8%,28.1%,149%,115%,94.1%,inactive,inactive,inactive,inactive,inactive,,41.3%,89.9%
NNC(=O)c1ccncc1,inactive,inactive,-4.52% (inactive),,-4% (inactive),inactive,5.29%,8.99%,8.5%,2.55%,88.1%,99.3%,inactive,inactive,,,,,,
CCc1cc(C(N)=S)ccn1,inactive,inactive,-5.32% (inactive) and -4.73% (inactive),,6.59% (inactive) and -10.6% (inactive),inactive,4.85%,10.5%,6.58%,2.68%,139%,95.1%,inactive,inactive,,,,,,
